# Reference: PubChem BioAssay (Tox21)
# Records with an inconclusive call do not appear. A call without a number means that no potency is given here. Values without a mark were called inactive. The source made the active and inactive calls. Calls follow the shape of the full dose curve.
# Biological target: D(2) dopamine receptor (Homo sapiens) (UniProt P14416)
# Experiment: Dopamine D2 receptor (DRD2) small molecule agonists, cell-based qHTS assay (AID 1963594); also: nearly all actives have a fitted effect of over 35% in size
# Conditions: HEK293-DRD2 cAMP HTRF, agonist mode, 30 min; series mostly up to 92.4 µM
# Text: National Center for Advancing Translational Sciences [NCATS]
# Division of Preclinical Innovation [DPI]
# U.S. Environmental Protection Agency [EPA]
# National Institutes of Environmental Health Sciences [NIEHS]
# National Toxicology Program [NTP]
# U.S. Food and Drug Administration [FDA]
# DRD2 is the D2 subtype of the dopamine receptor, which is coupled to Gi subtype of G protein-coupled receptor. This G protein-coupled receptor inhibits adenylyl cyclase activity. The DRD2-HEK293 cell line stably expressing D2 dopamine receptor can be used for screening agonists and antagonists of interactions between D2 and its ligands. The Hek293-DRD2 cAMP assay is based on HTRF technology. It measures changes of cAMP accumulation in response to Gi coupled GPCR activation or inhibition.
# Tox21 Assay Protocol Summary:
# DRD2-Hek293 cells were dispensed at 600 cells/3uL/well in 1536-well white plates using a Multidrop Dispenser. After the assay plates were incubated at a 37 C/5% CO2 incubator for 24 h, 1 uL of Ro20-1724 at final concentration of 0.1 mM was transferred to the assay plate by a Flying Reagent Dispenser. Following Ro20-1724 addition, 23 nL of compound dissolved in DMSO, positive controls or DMSO only was added to the assay plates via Wako pintool station. The assay plates were incubated at room temperature for 10 min. Next, 1 uL of NKH477 at 200nM was added into the plates. After the assay plates were incubated at room temperature for an additional 30 min, 2.5 ul/well of cAMP-d2 and 2.5 ul/well of anti-cAMP-cryptate were added respectively into the assay plates using a Flying Reagent Dispenser. The plates were incubated at room temperature for 1 h. The fluorescence intensity in the plates was measured at 340 nm excitation and 665 & 620 nm emission by an Envision plate reader.
# Sequence of D(2) dopamine receptor (Homo sapiens) (P14416 whole entry, looked up): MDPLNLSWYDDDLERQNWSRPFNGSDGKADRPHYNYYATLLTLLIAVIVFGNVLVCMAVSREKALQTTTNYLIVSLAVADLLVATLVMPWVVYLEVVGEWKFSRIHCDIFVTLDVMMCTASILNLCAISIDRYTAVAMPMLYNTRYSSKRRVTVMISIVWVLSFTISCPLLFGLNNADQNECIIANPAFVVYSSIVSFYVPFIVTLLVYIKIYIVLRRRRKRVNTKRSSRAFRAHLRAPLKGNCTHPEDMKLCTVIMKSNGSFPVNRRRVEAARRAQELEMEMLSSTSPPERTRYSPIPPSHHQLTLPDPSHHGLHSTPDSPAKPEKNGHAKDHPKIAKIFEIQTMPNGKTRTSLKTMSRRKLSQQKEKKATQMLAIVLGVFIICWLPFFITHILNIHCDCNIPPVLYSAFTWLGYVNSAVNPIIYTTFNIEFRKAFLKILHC
SMILES,Potency,activation
O=C(CCCl)NCCc1ccccc1,inactive,
CC1=C(/C=C/C(C)=C\C=C\C(C)=C\C(=O)O)C(C)(C)CCC1,inactive,
C[C@H]1NCc2cc(-c3ccc4c(=O)c(C(=O)O)cn(C5CC5)c4c3OC(F)F)ccc21,,-2.66% [at 19 µM]
CCCCCc1ccc(Cl)cc1,inactive,
CCC(=O)c1cccc(Cl)c1,inactive,
Cc1ccc(C(=O)c2ccccc2)cc1,inactive,
CC(=O)CC(=O)OC(C)(C)C,inactive,
CC(C)C[C@H](NC(=O)[C@H](CCc1ccccc1)NC(=O)CN1CCOCC1)C(=O)N[C@@H](Cc1ccccc1)C(=O)N[C@@H](CC(C)C)C(=O)[C@@]1(C)CO1,inactive,
CC(=O)c1c(C)cc(C(C)(C)C)cc1C,inactive,
CC(C)NCC(O)c1ccc(NS(C)(=O)=O)cc1 (stereo not given),inactive,
CCN1CCN(c2cc3c(cc2F)c(=O)c(C(=O)O)cn3C2CC2)CC1,inactive,
CC(O)c1ccccc1 (stereo not given),inactive,
Cc1cc(O)c(C(C)(C)C)cc1Sc1cc(C(C)(C)C)c(O)cc1C,inactive,
CCCCCCCCOc1ccccc1C(=O)Nc1ccc(C(=O)OCC[N+](C)(CC)CC)cc1,inactive,
O=c1[nH]c(=O)n([C@H]2O[C@H](CO)[C@@H](O)[C@@H]2O)cc1/C=C\Br,inactive,
CC(N)CCCC(C)(C)O (stereo not given),inactive,
FC(F)(F)C(F)(F)C(F)(F)C(F)(F)C(F)(F)C(F)(F)C(F)(F)C(F)(F)Br,inactive,
CC(C)C[P+](C)(CC(C)C)CC(C)C,inactive,
CCc1nnc(NS(=O)(=O)c2ccc(N)cc2)s1,inactive,
COc1c(C)c2c(c(O)c1C/C=C(\C)CCC(=O)OCCN1CCOCC1)C(=O)OC2,inactive,

SMILES,Potency,activation
CC(=O)C=O,inactive,
CNC(=O)c1c(I)c(NC(=O)CCCCC(=O)Nc2c(I)c(C(=O)O)c(I)c(C(=O)NC)c2I)c(I)c(C(=O)O)c1I,inactive,
O=C1c2ccccc2C(=O)c2cc(Cl)ccc21,,1.23% [at 8.39 µM]
CN(Cc1cc(Br)cc(Br)c1N)C1CCCCC1,inactive,
COc1c(N2CCNC(C)C2)c(F)cc2c(=O)c(C(=O)O)cn(C3CC3)c12 (stereo not given),inactive,
CC1=CCC(=C(C)C)CC1,inactive,
CCOC(=O)C(=O)OCC,inactive,
CN1CCN(c2c(F)cc3c(=O)c(C(=O)O)cn4c3c2OCN4C)CC1,,11.6% [at 19 µM]
O=[N+]([O-])c1ccc2[nH]ncc2c1,inactive,
COC(=O)c1cccc(Cl)c1,inactive,
CCCCCCCCCCCCCC=O,,1.32% [at 8.39 µM]
COc1cc2c(cc1OC)C(C(C(=O)N(CCc1ccc(OC)c(OC)c1OC)CCc1ccc(OC)c(OC)c1OC)c1ccccc1)=NCC2 (stereo not given),inactive,
COC(=O)CS,inactive,
CCCC(=O)OCCC(C)C,inactive,
N#CSCC(=O)O,inactive,
OCCN(CCO)CCN(CCO)CCO,inactive,
CS(=O)(=O)c1ccc([C@@H](C[C@H]2CCC(=O)C2)C(=O)Nc2cnccn2)cc1Cl,inactive,
C[C@H]1O[C@@H](n2cc(F)c(=O)[nH]c2=O)[C@H](O)[C@@H]1O,inactive,
CC1(C)S[C@@H]2[C@H](N=CN3CCCCCC3)C(=O)N2[C@H]1C(=O)O,inactive,
O=C1c2ccccc2C(=O)C1c1nc2ccccc2c(Br)c1O,inactive,
